Consider 46 compounds from PubChem BioAssay AID1986 (Sanford-Burnham Center for Chemical Genomics, 2009).

Structures are written as SMILES. Hit rate of the full screen: of about 290,000 compounds, about 890 (0.31%) were called active. Cut-off read from the data, not from the text of the source: active = inhibition mostly above about 52% (no sharp cut-off); inactive = mostly below about 76%. Shown is part of a subset that was picked to be rich in actives.

The test is described as follows: cell-free HIV fusion peptide-binding blockers – biochemical, uHTS, fluorescence dequenching, primary screen (AID 1986). The following applies: 30 min, stronger effect = higher value.
Where [1] appears, read: measured here: repeat confirmation average inhibition, at 18.6 µM.

For the compound `O=S(=O)([N-]c1nc2ccccc2nc1-[n+]1ccc(Cc2ccccc2)cc1)c1ccc(Br)s1`, where the note is “at 20 µM”, the inhibition – broadly, the change of the read-out against control, counted positive when it falls – is 12.8% (inactive). The same measure, in the same setting: with `COC(=O)C(Cc1ccccc1)NC(=O)CSc1nc(C)cc(=O)[nH]1` (configuration not stated) the figure was -1.7% (inactive); with `Cc1ccccc1C(=O)Nc1ccc2c(C#N)c3nc4ccccc4nc3n2c1`, 92.7% (active); with `COc1cc(/C=C(\C#N)c2nc(-c3cc4ccccc4oc3=O)cs2)ccc1O`, 31.9% (inactive). Regarding `CCN(CC)Cc1c(O)ccc2c1O/C(=C\C=C\c1ccccc1)C2=O`, the inhibition is 116% (active) (at 20 µM) and 143% under setting [1]. Regarding `Cc1cc2c(ncn2Cc2ccccc2)c(NS(C)(=O)=O)c1C`, the inhibition (at 20 µM) is -1% (inactive). As for `COCC1CCN(C(=O)c2cc(COc3ccc(C)c(C)c3)on2)C1` (configuration not stated), the inhibition (at 20 µM) is 0.9% (inactive).

On to `Cc1cc(C)n(C(=O)c2ccc(Cl)c(F)c2F)n1`, for which, under “at 20 µM”, the inhibition is -0.2% (inactive).

`O=C(Nc1ccc(Cl)cc1F)C1CCN(S(=O)(=O)c2cccnc2)CC1`: the inhibition (at 20 µM) is -1.9% (inactive).

Turning to `CCSc1nnc(-c2cccs2)o1`, the inhibition (at 20 µM) is 1.8% (inactive). On to `CC1=C/C(=C/N(C)C)C(=O)O1`, for which, under “at 20 µM”, the inhibition was 5.9% (inactive).

Take `Cc1cc2nc3s/c(=C/c4ccc(-c5ccccc5C(=O)O)o4)c(=O)n3c2cc1C`: the inhibition reads like this: (at 20 µM) 116% (active); under setting [1], 108%. For the compound `CC1=CN2C(=N)/C(=C/c3ccco3)C(=O)N=C2S1`, the inhibition (at 20 µM) was 7.9% (inactive). Regarding `Cc1ccccc1NC(=O)Cn1c(=O)sc2ccccc21`, the inhibition (at 20 µM) is -1.5% (inactive).

With `O=C(O)CCCN1C(=O)/C(=C/C=C/c2ccco2)SC1=S`, the inhibition is, setting by setting: (at 20 µM) 55.6% (inactive); under setting [1], 27.4%. On to `N#C/C(=C\c1ccco1)c1nc2ccccc2s1`, for which the inhibition (at 20 µM) is 146% (inactive). For `O=C(O)c1cc(-c2ccco2)nc2cc3ccccc3cc12`, the inhibition (at 20 µM) was 35.7% (inactive). Regarding `CC1(C)CC(=O)C2=C(C1)N(c1ccc(F)cc1)C(=O)C2(NC(=O)c1ccccc1)C(F)(F)F` (configuration not stated), where the note is “at 20 µM”, the inhibition was -0.9% (inactive).

Consider `CCOc1cc(CN2CCCC(N3CCc4ccccc4C3)C2)ccc1O` (configuration not stated), for which the inhibition (at 20 µM) is -0.5% (inactive). On the same count and under the same terms, with `CSc1ncc(CN2CCCC(C(=O)c3ccc(C(C)(C)C)cc3)C2)cn1` (configuration not stated) the figure was 2.1% (inactive); with `Cc1ccc(S(=O)(=O)CCSc2cccc(C(=O)Nc3ccccc3C(=O)O)c2)cc1`, 51.2% (active); with `O=C1OC(c2ccc(F)cc2)=C/C1=C\c1ccc(O)cc1`, 1.8% (inactive). In the case of `CC1=NN(c2ccc(C)cc2C)C(=O)C1C(c1ccccc1O)C1C(=O)N(c2ccc(C)cc2C)N=C1C` (configuration not stated), the inhibition (at 20 µM) was 3.7% (inactive).

As to `CC1C/C(=C/c2ccco2)C(=O)/C(=C/c2ccco2)C1` (configuration not stated), the inhibition (at 20 µM) was 61.3% (active).

Take `O=C(Nc1nnc(CCc2ccccc2)s1)c1ccc(F)cc1`: the inhibition (at 20 µM) was 1.8% (inactive). With `Cc1cccn2c(=O)c3cc(C(=O)NCCCOC(C)C)sc3nc12`, the inhibition (at 20 µM) was 1% (inactive).

With `Cc1ccccc1N=Cc1c(O)n(-c2nccs2)c(=O)c2ccccc12`, the inhibition (at 20 µM) is 2.3% (inactive). As for `CCC(C(=O)OCCOCCN(CC)CC)c1ccccc1` (configuration not stated), under “at 20 µM”, the inhibition is -1.7% (inactive). `O=Cc1c(Sc2ccccc2)nc2ccccn2c1=O`: for the setting “at 20 µM”, the inhibition is 2.6% (inactive).

Take `O=C(O)C1Nc2c(Cl)cc(Cl)cc2C2C=CCC12` (configuration not stated): under “at 20 µM”, the inhibition is 80.1% (active). For the compound `Cc1ccc(S(=O)(=O)Cc2cn3cccnc3n2)cc1`, the inhibition (at 20 µM) is -2.2% (inactive). Turning to `Cc1cccc(C)c1NC(=O)C(Cl)=C(Cl)Cl`, under “at 20 µM”, the inhibition was 0.7% (inactive). With `COc1cc(/C=C2/C(=O)NN(c3cccc(Cl)c3)C2=O)cc(OC)c1O`, the inhibition runs as follows: (at 20 µM) 104% (active); under setting [1], 80.5%. For `C=CCCC(=O)N1CCC(n2nccc2NC(=O)CCCc2ccccc2)CC1`, where the note is “at 20 µM”, the inhibition was -2.2% (inactive). Take `Cc1ccc(N2C(=O)[C@@H]3C(C(=O)CN4C(=O)c5ccccc5C4=O)=NN[C@@H]3C2=O)c(C)c1`: the inhibition (at 20 µM) is -2.5% (inactive). `CCCCOC(=O)Cn1c2ccc(OC)cc2c2nc3ccccc3nc21`: the inhibition (at 20 µM) was 53.3% (active) and the inhibition under setting [1] was found to be 57.8%.

Consider `O=C(O)c1cc(N2CCOCC2)nc2ccccc12`, for which the inhibition (at 20 µM) was 0.2% (inactive). Take `COc1ccc(C)cc1S(=O)(=O)NC1CCCCCC1`: the inhibition (at 20 µM) was -1.6% (inactive). For `CCOc1ccc(N2C(=O)C3Sc4[nH]c(=O)sc4C(/C=C/c4ccccc4)C3C2=O)cc1` (configuration not stated), the inhibition (at 20 µM) was 53.6% (active).

In the case of `O=C(Nc1cccc(-c2cn3ccccc3n2)c1)c1cnccn1`, the inhibition (at 20 µM) was -0.3% (inactive). As for `Cc1ccc(NC(=O)C2CCN(S(=O)(=O)c3ccc4c(c3)CCCC(=O)N4)CC2)c(Br)c1`, where the note is “at 20 µM”, the inhibition was 1.8% (inactive). As to `CC(=O)Nc1ccc(C(=O)N/N=C/C2CC3C=CC2C3)cc1` (configuration not stated), the inhibition (at 20 µM) is -0.7% (inactive). For `Cc1ccc(/C=C2\SC(=S)N(C3CCS(=O)(=O)C3)C2=O)o1` (configuration not stated), the inhibition (at 20 µM) is 25.1% (inactive). `CCN(CC)C(=O)Cn1c(C)c(/C=C/c2cc[n+](C)cc2)c2ccccc21`: the inhibition runs as follows: (at 20 µM) 115% (active); under setting [1], 54.5%.

On to `CCCN1CCN(c2nc(-c3cccs3)nc3ccccc23)CC1`, for which the inhibition (at 20 µM) was 0.8% (inactive). As for `COc1ccc(OC)c(CN2CCN(S(=O)(=O)c3ccc(NC(C)=O)cc3)CC2)c1`, the inhibition (at 20 µM) was -1.6% (inactive).
